Among all 190,000 compounds or so, about 3,500 (1.8%) were called active.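 The calls were made as follows: active = inhibition above a set limit, 3 SD over mean compound inhibition (cut at about 8.4% in these data); inactive = the rest.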 Shown is part of a subset that was picked to be rich in actives.
experiment: RAM signaling blockers in budding yeast – dse1pr::URA3 reporter, 5-FOA selection, primary screen (AID 868);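 also: 0% = DMSO-only wells with no growth and 100% = 10 µM 1-NA-PP1 full growth; inhibition rescues growth on 5-FOA so higher OD means more RAM inhibition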; conditions: S. cerevisiae dse1pr::URA3 reporter, 5-FOA growth OD615, 2 d; at 50 µM; active compounds read high; analog-sensitive cbk1-as2 kinase mutant strain

inhibition, inactive:
Cc1cc(C)c2c(-n3cccc3)c(NC(=O)OCc3ccccc3)sc2n1 5.58%
Cc1cc(OC(=O)c2ccccc2Cl)ccc1N1C(=O)CCC1=O -1.28%
Cc1ccc(CN2CCN(Cc3ccc4ncccc4c3)CC2CCO)cc1 (centres undefined) 0.13%
CCOC(=O)C1CCN(CCC(=O)Nc2cccc(C)c2)CC1 0.78%
COc1ccc(-c2nc3cc([N+](=O)[O-])ccc3o2)cc1OC 1.49%
COc1ccc(S(=O)(=O)Nc2cccnc2)c(Cl)c1Cl 2.49%
CCC1C(=O)c2ccccc2N(C)C1=O (centres undefined) 0.28%
COc1ccc(C2CC(c3cccs3)=NN2C(=O)CSc2nnc(N)s2)cc1OC (centres undefined) 1.88%
O=C(CN1CCN(c2nc(-c3ccccc3)cs2)CC1)NCc1ccc2c(c1)OCO2 0.34%
CC1Cc2ccccc2N1C(=O)c1cc2sccc2n1Cc1ccccc1 (centres undefined) 2.9%
Cc1ccc(C(=O)N/C(=C/c2cccs2)C(=O)NCC2CCCO2)cc1 (centres undefined) 0.13%
CCc1ccc(-n2c(=S)sc3c(=O)n(-c4ccccc4OC)c(=S)[nH]c32)cc1 5.97%
CCc1ccc(/C=C2\SC(N3CCOCC3)=NC2=O)cc1 2.12%
O=c1[nH]c(N2CCN(Cc3ccc4c(c3)OCO4)CC2)nc2c1CCCC2 0.84%
Fc1ccc(-c2nnc(CSc3nnc(-c4ccc5c(c4)OCO5)o3)o2)cc1 3.54%
CCOC(=O)C1(Cc2cccc(OC)c2)CCCN(S(=O)(=O)c2cccnc2)C1 (centres undefined) 0.14%
COC(=O)c1nc(NC(=O)c2ccc(C(C)(C)C)cc2)n[nH]1 -0.27%
CCOC(=O)C1CCCN(C(=O)/C=C/c2ccc(OC)cc2)C1 (centres undefined) 0.37%
COCCNC(=O)C(OC(=O)c1cccs1)c1ccc(F)cc1 (centres undefined) 0.51%
O=C(CN1CCN(C/C=C/c2ccccc2)CC1)Nc1ccc(F)cc1F 0.69%
CN(C)C(CNC(=O)Cc1ccc([N+](=O)[O-])cc1)c1ccccc1 (centres undefined) -0.62%
COCC(C)NCc1cc(Br)ccc1OC (centres undefined) 1.56%
COc1ccc(NC(=O)COC(=O)CNC(=O)C2CCCCC2)cc1 0.13%
COc1ccc(OC)c(/C=C/C(=O)OCC(=O)Nc2ccc3c(c2)OCCO3)c1 7.42%
CSc1c(SCc2ccccc2)cnn(Cc2ccccc2)c1=O 1.14%
CC(=O)C1C(c2ccc(Cl)cc2)c2c(n[nH]c2C)CC1(C)O (centres undefined) -0.49%
Cn1c(N)c(C(=O)COC(=O)c2ccccc2NCc2ccco2)c(=O)n(C)c1=O 1.05%
O=C(O)c1cnn2c(C(F)(F)F)cc(-c3ccccc3)nc12 0.53%
C=CCOC(=O)C1=C(C)OC(N)=C(C#N)C1c1ccc(F)cc1 (centres undefined) 1.6%
CC(C)=C1C2CCC1C1C(=O)N(NC(=O)c3ccco3)C(=O)C21 (centres undefined) -1.09%
CCOC(=O)CN(C)Cc1c[nH]c2ccccc12 4.1%
CCc1cccc2c(=O)c(C(=O)NCCCOC)c[nH]c12 3.16%
Nc1nc(SCc2ccccc2Cl)n[nH]1 2.44%
Cc1cc(C)cc(C(=O)N(CCc2ccccc2)C2=CC3CCC(C2)N3C)c1 (centres undefined) 0.13%
CCOC(=O)/C(N=Nc1cc(C(=O)O)cc(C(=O)O)c1)=C(\O)CCl 0%
O=C(/C=C/c1ccccc1Cl)Nc1ccc(S(=O)(=O)Nc2ncccn2)cc1 5.65%
O=C1c2ccccc2C(=O)N1CCC(O)C[N+](=O)[O-] (centres undefined) 1.77%
Cc1ccc(C2CC(c3cccc(NS(C)(=O)=O)c3)=NN2S(C)(=O)=O)cc1 (centres undefined) 0.38%
CCN(CC)C(=O)C(=O)Nc1cccc(Br)c1 1.63%
COc1ccc(OCc2cccc(C(=O)N3CCCC3)c2)cc1 -0.11%
CC1CCCCC1NC(=O)CN1CCC(O)(c2ccc3c(c2)OCO3)CC1 (centres undefined) 0.68%
CCOc1cc(C2C(C(=O)OC(C)C)=C(C)NC3=C2C(=O)CCC3)cc([N+](=O)[O-])c1O (centres undefined) 3.44%
Cc1cc(C(=O)N/N=C/c2ccccc2[N+](=O)[O-])c(C)o1 1.55%
C=CCn1c(SCC(=O)CC(=O)OCC)nc2cc(C(=O)N3CCC(C(N)=O)CC3)ccc2c1=O 2.99%
COCCN1C(=O)N[C@@H](c2ccccc2)C(C(=O)OC)=C1C 0.8%
COc1ccc2c(CC(=O)Nc3nnc(C4CC4)s3)coc2c1 3.72%
COC(=O)N/N=C/c1ccc(-c2ccc(Cl)c(Cl)c2)o1 1.74%

inhibition, active:
COC(=O)Cc1csc(/N=C/c2c(O)n(-c3cccc(C(F)(F)F)c3)c(=O)c3ccccc23)n1 8.86%
CC(=O)c1cc(-c2ccccc2)n(CCC(=O)NC2CCCCCC2)c1C 8.76%
COc1ccc([N+](=O)[O-])cc1NC(=O)CC1SC(=Nc2cccc(C)c2C)N(/N=C(\C)c2ccc(C)cc2)C1=O (centres undefined) 9.07%
CCCNC(=O)OC[C@H]1O[C@H](CCO/N=C/[C@@H](NS(=O)(=O)c2ccc(C)cc2)[C@H](C)/C=C/CC(=O)OC)C=C[C@@H]1Oc1ccc(OC)cc1 14.8%
S=C(NCc1ccc(Cl)cc1)NC1CCCCC1 10.9%
COc1ccccc1CNC(=O)CCn1c(=O)sc2ccccc21 8.77%
NS(=O)(=O)c1ccc(NC(=S)NC(=O)c2cccc(Br)c2)cc1 15.5%
COc1ccc(O[C@H]2C=C[C@@H](c3ccccc3)O[C@@H]2CO/N=C/C[C@@H]2C=C[C@H](OC(C)=O)[C@@H](COC(C)=O)O2)cc1 13.9%
O=C(COC(=O)c1n[nH]c2ccccc12)NCc1ccccc1 8.45%
COc1ccc(CCNC2=C(Cl)C(=O)N(Cc3ccccc3)C2=O)cc1OC 8.57%
COc1ccc(CN(Cc2ccco2)S(=O)(=O)c2ccc(S(=O)(=O)N3CCCC3)cc2)cc1 9.77%
O=C(N/N=C\c1ccc(-c2ccc(Cl)c(Cl)c2)o1)C(=O)N1CCCC1 8.47%

— PubChem BioAssay AID868 (SRMLSC, 2007)
